Assay outcomes as filed in PubChem BioAssay.
Shown are actives, neighbours in structure and some others; about 6.2% of the full set was active somewhere.
FMDV antiviral = foot and mouth disease virus antiviral activity | FMDV antiviral cell-based qHTS | AID 1159524 | Potency, µM (highest dose often 57.9 µM), for the others: top-dose activity change, negative = inhibition, hits mostly inhibitors | hit rate 1.2% among 410,000; calls by dose curve; tested in HEK293T cells; further: read-out not given here; potency means the concentration at half of the fitted maximal effect; nearly all actives have a fitted effect of over 45% in size
Lassa entry inh = blocks Lassa virus binding to or entry into cells | Lassa virus pseudotype entry inhibition, cell reporter | Potency, µM (doses to about 37.9 µM), inactives show at the top dose activity change, negative = inhibition, hits mostly inhibitors | hit rate 1.2% among 300,000; calls by dose curve; tested in HEK293 cells; further: potency means the concentration at half of the fitted maximal effect; nearly all actives have a fitted effect of over 50% in size
Marburg entry inh = inhibitors of Marburg virus binding or cell entry; Marburg virus pseudotyped entry inhibition, cell reporter; Potency, µM (doses to about 37.8 µM), without a hit: top-dose activity change, negative = inhibition, usual class: inhibitors; hit rate 1.8% among 300,000; calls by dose curve; tested in HEK293 cells; further: potency means the concentration at half of the fitted maximal effect
HCMV antiviral = human cytomegalovirus inhibition; HFF cells, HCMV-luciferase reporter, 72 h; stronger effect = lower value; activity change, negative = inhibition, % at 57.5 µM; hit rate 4.5% among 410,000; in the data active means activity change below about -60%; inconclusive means no clear call, values can overlap the other calls; inactive means above about -39%
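HFF cells seeded 16 h at 37C, treated with compounds, infected with luciferase-reporter HCMV at MOI 1 PFU/cell; luciferase read at 72 h post infection, normalized to buffer-only and Salinomycin controls.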
* hit, by the source's call; ? = inconclusive; · = not tested or not shown; ! = not active in a repeat; [ ] = dose if it differs, or a comment. On the % scale 0 is the no-effect control and ±100 the full control effect.

SMILES	FMDV antiviral	Lassa entry inh	Marburg entry inh	HCMV antiviral
CCCC(=O)N(Cc1cc(=O)[nH]c2ccccc12)c1ccccc1C	-10%	?	?	-73*
COc1ccccc1N1CCN(C(=O)c2ccc3nc(-c4ccco4)c(-c4ccco4)nc3c2)CC1	?	?	21µM*	-8
CCOc1ccc(NC(=O)c2cc(S(=O)(=O)N3CCCCCC3)cn2C)cc1	-12%	15%[46.1 µM]	·	-20
CCOC(=O)C[n+]1ccc2c([nH]c3ccccc32)c1C	-5%	?	6%	-3
CCOC(=O)c1cc(C(=O)c2cccs2)n2ccc(C(C)=O)cc12	-23%	3%	0%	-7
O=C(O)CNC(=S)NCc1ccccc1	-3%	2%	?	-33
Cc1ccc(NC(=O)Cn2c(=O)oc3cc(S(=O)(=O)N4CCC(C)CC4)ccc32)cc1Cl	-2%	-4%[46.1 µM]	-20%[46.1 µM]	?
OC1(c2ccccc2)CN(c2ccccc2)C2=[N+]1CCS2 (configuration not stated)	?	-5%	-18%	-62*
Cc1nn(Cc2ccc(Cl)cc2Cl)c(C)c1NC(=O)CCl	22µM*	?	?	?
Cc1cccc(C)c1NC(=O)C(c1ccccc1OC(F)(F)F)N1CCN(C)CC1 (configuration not stated)	-15%	·	·	-62*
Cc1cccnc1NC(=S)Nc1ncccc1C	24%	?	?	10
CCCCCCN1CC(O)=C(c2ccccc2)C1=N	4%	-1%	-2%	-5
Cc1ccc(Cn2c(=N)n(CC(O)c3ccco3)c3ccccc32)cc1 (configuration not stated)	?	-21%	11µM*	-26
CN(C)S(=O)(=O)c1cc(NC(=O)CSc2cccc[n+]2[O-])ccc1Cl	-5%	·	·	1
COc1ccc2oc(=O)c(-c3csc(Nc4ccc(O)cc4)n3)cc2c1	?	10µM*	?	?
COC(=O)c1sccc1NC(=O)c1c(F)c(F)c(F)c(F)c1F	22µM*	?	?	?
c1ccc(COc2ncnc3c2ncn3CCCNC2CCN(Cc3ccccc3)CC2)cc1	?	·	·	-86*
OC1(c2ccc(Cl)c(C(F)(F)F)c2)CCN(CCCC(c2ccc(F)cc2)c2ccc(F)cc2)CC1	·	·	·	-99*
Cc1nc2sc(-c3ccccc3)cc2c(=O)n1-n1cccc1	-16%	?	?	11
COc1cc(S(=O)(=O)Nc2ccc3nc(C)sc3c2)ccc1NC(C)=O	6%	·	·	-88*
CCCC(=O)Nc1cccc(C(=O)Nc2nccs2)c1	-1%	-2%	13%	6
Cc1cc(C)nc(SCc2ccc(C(=O)N/N=C/c3cccc(O)c3O)cc2)n1	24%	?	7.3µM*	-99*
COc1cccc(NC(=O)CN(C)C(=O)/C=C/c2ccc(S(=O)(=O)N3CCCCCC3)cc2)c1	-15%	·	·	-38
Cn1c(SCC(=O)N2CC(=O)Nc3ccccc32)nc2ccccc2c1=O	-26%	·	·	-33
CC(C)c1ccc(/C=C(\C#N)c2nc(-c3cc4ccccc4oc3=O)cs2)cc1	-17%	18%[46.1 µM]	·	8
SMILES	FMDV antiviral	Lassa entry inh	Marburg entry inh	HCMV antiviral
C1COC(NC(C2CC2)C2CC2)=N1	-14%	-3%	11µM*!	-25
COC(=O)c1sc(=S)n(-c2cc(F)ccc2F)c1N	-14%	-6%	-3%	-106*
Cc1ccccc1OCC(=O)N(Cc1nnc(-c2ccc(Cl)cc2)o1)C(C)C	5%	·	·	-2
O=C(c1ccc(Br)o1)N1CCN(c2ccccc2F)CC1	15%	-18%	-4%	?
O=[N+]([O-])c1ccc(S(=O)(=O)N2CCN=C2SCc2cccnc2)cc1	0%	?	2%[46.1 µM]	-73*
CC(=O)Nc1ccc(S(=O)(=O)NC2(C(F)(F)F)NC(=O)N(c3ccc(Cl)cc3)C2=O)cc1 (configuration not stated)	-12%	0%[46.1 µM]	?	4
O=C1Nc2ccccc2/C1=C/C(=O)c1cccs1	22µM*	-15%	?	-95*
O=c1[nH]c(SCCOc2cccc3ccccc23)nc2ccccc12	0%	?	2.8µM*	?
CCCCC[C@H]1CN(CCc2ccccc2)C(=O)[C@@H]1CC(=O)NCc1ccc(OC)cc1	-24%	·	·	?
Cc1c(/C=N/NC(=O)c2cccnc2)c2ccccn2c1C(=O)c1ccc(F)cc1	·	0%	3%	·
CN(C)CCN(CC1CCCN(Cc2ccccc2F)C1)C(=O)c1ccc(Cl)cc1 (configuration not stated)	16%	?	8.9µM*	-4
Cc1ccc(C2=C(O)c3ccccc3C(=O)C2=O)cc1	3%	·	·	4
Cc1ccc(Nc2nc(N)nc(CN3CCCCCC3)n2)c(C)c1	-16%	1%	-4%	18
O=C1NC(c2cccc3ccccc23)Nc2ccccc21 (configuration not stated)	5%	?	?	-69*
C[C@H](O)C#Cc1ccc2c(c1)O[C@@H](CN(C)Cc1ccc(-c3ccccc3)cc1)[C@H](C)CN([C@@H](C)CO)S2(=O)=O	?	·	·	-82*
COc1cccc(C(=O)Nc2ccc3[nH]ncc3c2)c1OC	17%	-6%	-11%	41
CC(=O)NC(c1ccccc1)c1cc([N+](=O)[O-])c2cccnc2c1O (configuration not stated)	-19%	?	?	25
O=C(Nc1ccc(CSc2ccccc2)cc1)c1ccco1	58%	·	·	-84*
Cc1nn(C)c(C)c1S(=O)(=O)N1CCC(C(=O)NCCC2=CCCCC2)CC1	-11%	·	0%	?
COc1cccc(OCc2cc(C(=O)N(C)Cc3nc(C)cs3)no2)c1	72%	?	-16%	59
CC(C)N1CCC(=NNC(=O)c2cccs2)CC1	6%	10%[46.1 µM]	?	27
Cc1cnnn1-c1cccc([N+](=O)[O-])c1	5%	10%	4%[46.1 µM]	-37
CCOC(=O)c1cc(C#N)c(C)nc1N(CC)CC	-11%	5.6µM*	-19%[46.1 µM]	10
Cc1ccc(-n2c(O)c(/C=N/NC(=O)C3COc4ccccc4O3)c3ccccc3c2=O)cc1 (configuration not stated)	-21%	-23%	?	-61*
CC1CCC(NC(=O)C(C)N2C(=O)C3CCCCC3C2=O)CC1 (configuration not stated)	18%	·	·	1
SMILES	FMDV antiviral	Lassa entry inh	Marburg entry inh	HCMV antiviral
COc1cc(OC)c(OC)cc1/C=C/c1cc(C(=O)O)c2ccccc2n1	-4%	·	·	-31
Cc1ccc(C(C(=O)NCc2ccco2)N(C(=O)CNC(=O)c2cccs2)c2c(C)cc(C)cc2C)cc1 (configuration not stated)	11%	?	?	-78*
O=C(Nc1ccccc1Cc1ccccc1)c1ccccc1NS(=O)(=O)c1ccc(Cl)s1	?	?	?	-104*
COc1ccccc1-c1cc2c(Nc3cc(OC)c(OC)c(OC)c3)nccc2n1C	·	·	·	-39
COc1cccc(/C=N/NC(=O)c2nc(-c3ccccc3)cc(-c3ccccc3)n2)c1O	0%	?	?	-97*
COc1cccc(OCc2cc(C(=O)NCc3ccccn3)no2)c1	44%	-4%[46.1 µM]	?	39
Cn1c(=O)c2c(-c3ccc(Cl)cc3)n(Cc3ccccc3)cc2n(C)c1=O	0%	-19%[46.1 µM]	-24%[46.1 µM]	-21
COc1ccc(Cl)cc1NC(=O)CNC(c1ccccc1)c1ccccc1	-21%	2.5µM*	?	17
O=C(Nc1ccc2nc(-c3cccs3)[nH]c2c1)c1cccs1	15%	18%	-8%[46.1 µM]	?
